The results in this text go back to PubChem BioAssay AID1540 (National Center for Advancing Translational Sciences (NCATS), 2009).

Where “and” joins values, the source holds several entries; their conditions need not be identical. Equal values may be shown once. Results filed as inconclusive are left out. Calls of active or inactive are those of the source. Calls come from the whole dose curve; as a rule, active = well fitted activation curve with a large enough effect; inconclusive = small, poorly fitted or top-dose-only effect, or effect the other way; inactive = flat fitted curve, though single readings scatter.

Chain of Pyruvate kinase PKM (Homo sapiens) (P14618 whole entry, looked up, canonical isoform): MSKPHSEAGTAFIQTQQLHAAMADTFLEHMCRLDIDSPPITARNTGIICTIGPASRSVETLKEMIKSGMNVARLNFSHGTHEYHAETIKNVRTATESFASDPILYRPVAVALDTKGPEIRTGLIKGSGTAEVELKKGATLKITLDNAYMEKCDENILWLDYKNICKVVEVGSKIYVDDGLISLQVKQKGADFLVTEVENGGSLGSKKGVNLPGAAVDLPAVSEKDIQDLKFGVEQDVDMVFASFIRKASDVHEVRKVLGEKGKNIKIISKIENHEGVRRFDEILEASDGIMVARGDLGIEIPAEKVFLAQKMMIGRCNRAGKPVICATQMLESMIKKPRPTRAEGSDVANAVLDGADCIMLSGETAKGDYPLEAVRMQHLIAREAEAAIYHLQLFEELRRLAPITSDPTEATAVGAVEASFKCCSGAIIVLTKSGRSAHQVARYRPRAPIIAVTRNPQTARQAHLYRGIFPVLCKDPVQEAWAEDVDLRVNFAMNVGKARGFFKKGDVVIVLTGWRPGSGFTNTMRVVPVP

This experiment concerns the target Pyruvate kinase PKM (Homo sapiens) (UniProt P14618). The experiment is described as follows: Secondary assay for Activators of Human Pyruvate Kinase M2 isoform. The conditions noted are these: purified hPK-M2, LDH-coupled NADH fluorescence kinetic; series mostly up to 57.5 µM; activation: at the top concentration. From the text: Confirmatory assay NIH Chemical Genomics Center [NCGC] Matthew G. Vander Heiden, M.D., Ph.D. [Harvard Medical School, 77 Avenue Louis Pasteur, Boston, MA 02115] NCGC Assay Overview: Human pyruvate kinase muscle 2 (hPK-M2)enzyme was supplied as a highly purified (>95% pure) preparation from Harvard Medical School and a secondary assay was used to evaluate compounds. This assay couples the formation of pyruvate from hPK-M2 using lactate dehydrogenase (LDH) and NADH. The depletion of NADH is followed in a fluorescent-based kinetic assay that follows the formation of pyruvate to lactate, as catalyzed LDH (described by Hannaert et al., 2002)1 Pyruvate kinase substrates, PEP and ADP, were present in the assay at 0.1 mM and 4 mM respectively. In this kinetic assay initial rates were determined by following the fluorescence of NADH depletion.
NCGC Assay Protocol Summary: Three uL of substrate mix (final concentration, 50 mM Tris-Cl pH 8.0, 200 mM KCl, 15 mM MgCl2, 0.1 mM PEP, 4.0 mM ADP, and 0.2 mM NADH) was dispensed into black-solid 1536 well plates. 23 nL of compounds were delivered by a pin tool and 1 uL of enzyme mix (final concentrations, 10 nM hPK-M2 and 1 uM of LDH) was added. Plates were immediately placed in ViewLux (Perkin Elmer) and NADH fluorescence was determined at 30 second exposure intervals for between 3 and 6 minutes. Data were normalized to the uninhibited and EC100 activation using known activators such as fructose-bis-phosphate.
For the molecule `O=S(=O)(c1ccc2c(c1)OCCO2)N1CCN(S(=O)(=O)c2cc(F)c(Br)cc2F)CC1`, the Potency was 708 nM (active).

As for `O=C1CN(S(=O)(=O)c2ccc3c(c2)OCCO3)CCN1S(=O)(=O)c1c(F)cccc1F`, the Potency is 2820 nM (active).

Take `CC(=O)Nc1cccc(S(=O)(=O)N2CCN(S(=O)(=O)c3c(F)cccc3F)CC2)c1`: the Potency was 14600 nM (active).

Regarding `O=S(=O)(c1ccc2c(c1)OCCO2)N1CCN(S(=O)(=O)c2ccccn2)CC1`, the Potency was 2820 nM (active).

In the case of `CSc1cc2c(s1)c1cnn(Cc3ccccc3F)c(=O)c1n2C`, the Potency was 708 nM (active).

Take `CS(=O)(=O)Nc1cccc(-c2cc(F)c(S(=O)(=O)N3CCN(S(=O)(=O)c4ccc5c(c4)OCCO5)CC3)cc2F)c1`: the “activation” value was -11.4% (inactive).

With `COc1cc(F)c(S(=O)(=O)N2CCN(S(=O)(=O)c3cccc(N)c3)CC2)c(F)c1`, the Potency is 73 nM (active).

Turning to `Cn1c2ccsc2c2cnn(Cc3ccc(F)cc3)c(=O)c21`, the Potency is 562 nM (active).

In the case of `Nc1ccc(S(=O)(=O)N2CCN(S(=O)(=O)c3ccc4c(c3)OCCO4)CC2)cc1`, the Potency was 163 nM (active).

With `Cc1cc2c(s1)c1cnn(Cc3cccc(Cl)c3)c(=O)c1n2C`, the Potency was 355 nM (active).

Take `COc1cc(F)c(S(=O)(=O)N2CCCN(S(=O)(=O)c3cccc(NC(C)=O)c3)CC2)c(F)c1`: the Potency is 2910 nM (active).

Regarding `Cn1c2cc(Br)sc2c2cnn(Cc3ccc(F)cc3F)c(=O)c21`, the Potency was 708 nM (active).

In the case of `COc1cc(F)c(S(=O)(=O)N2CCCN(S(=O)(=O)c3ccc(NC(C)=O)cc3)CC2)c(F)c1`, the Potency is 6510 nM (active).

With `Cn1c2cc(C=O)sc2c2cnn(Cc3ccccc3F)c(=O)c21`, the Potency was 282 nM (active).

For the molecule `O=S(=O)(c1c(F)cccc1F)N1CCN(S(=O)(=O)c2c(F)cccc2F)CC1`, the Potency is 126 nM (active).

Turning to `Cc1cc2c(s1)c1cnn(Cc3ccccc3)c(=O)c1n2C`, the Potency was 199 nM (active).

As to `CSc1cc2c(s1)c1cnn(Cc3cccc(O)c3)c(=O)c1n2C`, the Potency was 65.1 nM (active).

In the case of `CN(C)c1cccc(S(=O)(=O)N2CCN(S(=O)(=O)c3ccc4c(c3)OCCO4)CC2)c1`, the “activation” value was -8.86% (inactive).

Consider `Cc1nc2ccc(S(=O)(=O)N3CCN(S(=O)(=O)c4c(F)cccc4F)CC3)cc2s1`, for which the Potency was 631 nM (active).

For the molecule `CC(=O)c1cc2c(s1)c1cnn(Cc3ccccc3F)c(=O)c1n2C`, the Potency was 158 nM (active).

Take `Cn1c2cc(Br)sc2c2cnn(Cc3c(F)cccc3F)c(=O)c21`: the Potency was 631 nM (active).

Take `CC1(C)CCc2cc(S(=O)(=O)N3CCN(S(=O)(=O)c4c(F)cccc4F)CC3)ccc2O1`: the Potency is 5.01 µM (active) and 631 nM (active).

Regarding `Nc1cccc(S(=O)(=O)N2CCN(S(=O)(=O)c3c(F)cccc3F)CC2)c1`, the Potency is 206 nM (active).

`O=C1CN(S(=O)(=O)c2c(F)cccc2F)CCN1S(=O)(=O)c1ccc2c(c1)OCCO2`: the Potency is 2510 nM (active).

`O=C(O)Cc1cc(F)c(S(=O)(=O)N2CCN(S(=O)(=O)c3ccc4c(c3)OCCO4)CC2)cc1F`: the Potency was 14100 nM (active).

Turning to `COc1cc(F)c(S(=O)(=O)N2CCN(S(=O)(=O)c3ccc(NC(C)=O)cc3)CC2)c(F)c1`, the Potency is 14600 nM (active).

For `Cn1c2cc(CO)sc2c2cnn(Cc3ccccc3F)c(=O)c21`, the Potency is 141 nM (active).

Consider `COc1ccc(S(=O)(=O)N2CCN(S(=O)(=O)c3ccc4c(c3)OCCO4)CC2)cc1`, for which the Potency was 562 nM (active).

`COCCCc1cc(F)c(S(=O)(=O)N2CCN(S(=O)(=O)c3ccc4c(c3)OCCO4)CC2)cc1F`: the Potency was 3160 nM (active).

In the case of `COc1cc(F)c(S(=O)(=O)N2CCN(S(=O)(=O)c3ccco3)CC2)c(F)c1`, the Potency was 116 nM (active).

On to `CCc1cc2c(s1)c1cnn(Cc3ccccc3F)c(=O)c1n2C`, for which the Potency was 631 nM (active).

Take `Cc1cc2c(s1)c1cnn(Cc3cccc(F)c3F)c(=O)c1n2C`: the Potency is 501 nM (active).

With `Cc1cc2c(s1)c1cnn(Cc3ccc(F)c(F)c3F)c(=O)c1n2C`, the Potency was 1260 nM (active).

For the molecule `CC(=O)Nc1ccc(S(=O)(=O)N2CCN(S(=O)(=O)c3ccc4c(c3)OCCO4)CC2)cc1`, the Potency was 919 nM (active).

As for `Cc1cc2c(s1)c1cnn(Cc3cccc(Cn4ncc5c6sc(C)cc6n(C)c5c4=O)c3F)c(=O)c1n2C`, the Potency is 35500 nM (active).

Turning to `Cc1cc2[nH]c3c(=O)n(Cc4ccccc4F)ncc3c2s1`, the Potency is 708 nM (active).

`C[C@H]1CN(S(=O)(=O)c2ccc3c(c2)OCCO3)CCN1S(=O)(=O)c1c(F)cccc1F`: the Potency was 5010 nM (active).

Turning to `COc1cc2c(s1)c1cnn(Cc3ccccc3F)c(=O)c1n2C`, the Potency is 158 nM (active).

With `COc1cccc(Cn2ncc3c4sc(S(C)=O)cc4n(C)c3c2=O)c1` (stereo not given), the Potency was 146 nM (active).

As to `Nc1ccc(S(=O)(=O)N2CCCN(S(=O)(=O)c3ccc4c(c3)OCCO4)CC2)cc1`, the Potency is 366 nM (active).
